Assay results from paper PMC3218832.

What was measured:
Experiment in all cases: protein binding microarray; high values mean tight binding
Settings in all cases: dsDNA, one strand shown
RELARELA (p65 homodimer) = RELARELA (p65 homodimer) (Homo sapiens, UniProt Q04206 1-307)
p50p50 homodimer = p50p50 homodimer (Homo sapiens, UniProt P19838 7-356)
p52p52 homodimer = target: T1, p52p52 homodimer (Homo sapiens, UniProt Q00653 4-332)
T1 sequence: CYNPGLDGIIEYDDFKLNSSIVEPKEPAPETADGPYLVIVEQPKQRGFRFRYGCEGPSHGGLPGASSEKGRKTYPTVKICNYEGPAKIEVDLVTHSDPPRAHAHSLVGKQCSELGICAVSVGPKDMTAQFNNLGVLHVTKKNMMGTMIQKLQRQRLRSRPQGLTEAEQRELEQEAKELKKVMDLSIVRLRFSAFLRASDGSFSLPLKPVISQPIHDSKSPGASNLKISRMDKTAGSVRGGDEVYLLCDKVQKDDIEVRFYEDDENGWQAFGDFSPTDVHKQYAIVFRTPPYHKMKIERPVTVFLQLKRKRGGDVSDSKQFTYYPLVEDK

[1] = target: RELA (p65) subunit of heterodimer;p50 subunit (Homo sapiens;Homo sapiens, UniProt Q04206;P19838 1-307;7-356)
Sequence of RELA (p65) subunit of heterodimer;p50 subunit (Q04206 1-307, chain 1 of 2): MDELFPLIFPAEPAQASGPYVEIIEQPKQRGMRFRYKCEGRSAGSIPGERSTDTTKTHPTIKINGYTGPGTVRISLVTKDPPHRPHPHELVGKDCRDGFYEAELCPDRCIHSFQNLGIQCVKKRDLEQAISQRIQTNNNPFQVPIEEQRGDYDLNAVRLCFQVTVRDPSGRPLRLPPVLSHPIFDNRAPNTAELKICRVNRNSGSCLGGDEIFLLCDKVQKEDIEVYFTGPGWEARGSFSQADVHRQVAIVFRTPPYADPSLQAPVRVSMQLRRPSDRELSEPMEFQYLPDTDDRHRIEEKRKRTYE
Sequence of RELA (p65) subunit of heterodimer;p50 subunit (P19838 7-356, chain 2 of 2): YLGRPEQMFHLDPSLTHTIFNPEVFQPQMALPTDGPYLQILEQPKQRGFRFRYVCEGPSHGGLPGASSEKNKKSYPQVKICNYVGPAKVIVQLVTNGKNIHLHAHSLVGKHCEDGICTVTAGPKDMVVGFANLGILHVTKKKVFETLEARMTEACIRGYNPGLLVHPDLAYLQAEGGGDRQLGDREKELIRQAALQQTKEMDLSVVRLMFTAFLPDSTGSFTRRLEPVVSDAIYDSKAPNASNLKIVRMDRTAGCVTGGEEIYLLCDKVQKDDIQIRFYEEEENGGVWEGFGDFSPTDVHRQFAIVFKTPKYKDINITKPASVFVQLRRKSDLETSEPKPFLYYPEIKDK

[2] = target: RELA (p65) subunit of heterodimer;p52 subunit (Homo sapiens;Homo sapiens, UniProt Q04206;Q00653 1-307;4-332)
RELB subunit;p50 subunit = RELB subunit;p50 subunit (Homo sapiens;Homo sapiens, UniProt Q01201;P19838 120-401;7-356)
RELB subunit;p52 subunit = target: T2, RELB subunit;p52 subunit (Homo sapiens;Homo sapiens, UniProt Q01201;Q00653 120-401;4-332)
T2 sequence 1: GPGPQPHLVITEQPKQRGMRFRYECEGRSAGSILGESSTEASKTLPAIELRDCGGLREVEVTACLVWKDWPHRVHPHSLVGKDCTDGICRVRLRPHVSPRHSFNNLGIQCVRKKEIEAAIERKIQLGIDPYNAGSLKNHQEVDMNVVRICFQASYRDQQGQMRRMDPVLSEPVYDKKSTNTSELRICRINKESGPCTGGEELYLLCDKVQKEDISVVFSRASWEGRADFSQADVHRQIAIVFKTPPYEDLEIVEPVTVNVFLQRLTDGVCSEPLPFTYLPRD
T2 sequence 2: T1 sequence

[3] = target: C-Rel subunit;p50 subunit (Homo sapiens;Homo sapiens, UniProt Q04864;P19838 1-285;7-356)
[4] = target: T3, C-Rel subunit;p52 subunit (Homo sapiens;Homo sapiens, UniProt Q04864;Q00653 1-285;4-332)
T3 sequence 1: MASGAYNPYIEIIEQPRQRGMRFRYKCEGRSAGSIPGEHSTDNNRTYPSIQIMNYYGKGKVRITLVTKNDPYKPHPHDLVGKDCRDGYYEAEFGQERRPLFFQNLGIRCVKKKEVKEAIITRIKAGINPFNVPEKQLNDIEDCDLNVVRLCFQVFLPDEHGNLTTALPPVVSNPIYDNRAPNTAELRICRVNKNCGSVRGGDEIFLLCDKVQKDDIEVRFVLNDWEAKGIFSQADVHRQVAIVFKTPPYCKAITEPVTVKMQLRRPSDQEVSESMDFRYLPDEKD
T3 sequence 2: T1 sequence

Sequence of RELARELA (p65 homodimer) (Q04206 1-307): as the sequence (Q04206 1-307, chain 1 of 2) above
Sequence of p50p50 homodimer (P19838 7-356): as the sequence (P19838 7-356, chain 2 of 2) above

Row | Sequence | binding signal (RELARELA (p65 homodimer)) [z-score] | binding signal (p50p50 homodimer) [z-score] | binding signal (p52p52 homodimer) [z-score] | binding signal [1] [z-score] | binding signal [2] [z-score] | binding signal (RELB subunit;p50 subunit) [z-score] | binding signal (RELB subunit;p52 subunit) [z-score] | binding signal [3] [z-score] | binding signal [4] [z-score]
1 | GGGTGAATCCT | 0.03 | 0.0518 | 0.368 | -0.186 | 0.102 | -0.241 | -0.135 | -0.176 | -0.138
2 | AAATTGCTCCT | -0.35 | -1.61 | -0.602 | -0.644 | -0.813 | -0.967 | -0.7 | -1.33 | -0.903
3 | GAGATGATCCT | -0.876 | -1.5 | -0.697 | -0.978 | -1.06 | -1.27 | -1.16 | -1.84 | -1.11
4 | GAGAACTTCCT | 0.439 | -0.697 | -0.718 | -0.503 | -0.731 | -0.944 | -0.781 | -0.692 | -0.645
5 | AGATAAGTCCC | 0.485 | 1.11 | 0.806 | 1.13 | 0.806 | 1.2 | 0.954 | 0.899 | 0.335
6 | GAATAGACCCT | -0.683 | -0.579 | -0.346 | -0.545 | -0.606 | -0.679 | -0.749 | -1.19 | -0.574
7 | GGAGTAATCCC | 0.396 | -0.279 | 0.000216 | -0.0898 | -0.103 | -0.277 | -0.368 | 0.0858 | 0.0188
8 | GGAATGGTCCT | 0.313 | -1.37 | -0.493 | -0.849 | -0.627 | -0.903 | -0.612 | -0.89 | -0.524
9 | GAGTAGTCCCT | 0.344 | 1.35 | 1.21 | 0.997 | 0.922 | 1.12 | 1.06 | 0.633 | 0.66
10 | GGGATCGTCCT | 0.173 | -0.724 | 0.0256 | -0.544 | -0.296 | -0.598 | -0.614 | -0.493 | -0.166
11 | GAGAATGTCCT | 0.673 | -1.23 | -0.437 | -0.682 | -0.739 | -1.01 | -0.926 | -0.737 | -0.678
12 | AGGATCTCCCC | 0.594 | 1.02 | 0.969 | 1.28 | 1.04 | 1.22 | 0.999 | 0.853 | 0.953
13 | GGGGTACTCCT | 0.917 | 0.595 | 0.756 | 0.47 | 0.851 | 0.471 | 0.712 | 0.395 | 0.674
14 | AAGTGCTCCCT | -0.204 | -0.136 | -0.291 | -0.382 | -0.51 | -0.322 | -0.434 | -0.836 | -0.646
15 | AAATAAACCCT | -0.478 | 0.0209 | 0.172 | -0.112 | 0.045 | -0.326 | -0.0813 | -0.324 | -0.00628
